# In article PMC7862700, “An all-to-all approach to the identification of sequence-specific readers for epigenetic DNA modifications on cytosine”:
# What was measured:
# Assay in all cases: DAPPL (digital affinity profiling via proximity ligation, sequencing); 10 mM Tris-HCl pH 7.5, 50 mM NaCl, 1 mM DTT, 4% glycerol, room temperature, 30 min; GST-TFs on glutathione beads, 16-mer random dsDNA library, 0.1% formaldehyde crosslink after washing; high values mean tight binding
# FEV = biological target: T1, FEV (Homo sapiens, UniProt Q99581 1-238); details: protein: recombinant; tags: N-terminal GST; dsDNA, one strand shown
# T1 sequence: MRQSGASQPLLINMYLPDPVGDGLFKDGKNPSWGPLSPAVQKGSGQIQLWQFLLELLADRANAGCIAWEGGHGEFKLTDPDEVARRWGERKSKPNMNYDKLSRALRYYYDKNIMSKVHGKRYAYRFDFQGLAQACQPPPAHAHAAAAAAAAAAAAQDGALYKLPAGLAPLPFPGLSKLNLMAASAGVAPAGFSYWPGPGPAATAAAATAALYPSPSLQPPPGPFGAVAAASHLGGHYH
# Outline: (§1)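 Human transcription factors fused to GST were expressed in yeast, captured on glutathione beads, given DNA barcodes and pooled with a GST-only negative control. Pools were incubated with 200 nmole of a 16-mer random double-stranded DNA library in Tris/NaCl/DTT/glycerol buffer at room temperature for 30 min. They were then washed, crosslinked with 0.1% formaldehyde, proximity-ligated (BsaI/T4 ligase, 1 h, 37 °C), PCR-amplified and sequenced on an Illumina NextSeq500. Binding signal is each 6-mer's read frequency for a factor divided by its frequency for the GST control.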
# ETV5 = ETV5 (Homo sapiens, UniProt P41161 1-510); details: protein: recombinant; tags: N-terminal GST; dsDNA, one strand shown
# Chain of ETV5 (P41161 whole entry): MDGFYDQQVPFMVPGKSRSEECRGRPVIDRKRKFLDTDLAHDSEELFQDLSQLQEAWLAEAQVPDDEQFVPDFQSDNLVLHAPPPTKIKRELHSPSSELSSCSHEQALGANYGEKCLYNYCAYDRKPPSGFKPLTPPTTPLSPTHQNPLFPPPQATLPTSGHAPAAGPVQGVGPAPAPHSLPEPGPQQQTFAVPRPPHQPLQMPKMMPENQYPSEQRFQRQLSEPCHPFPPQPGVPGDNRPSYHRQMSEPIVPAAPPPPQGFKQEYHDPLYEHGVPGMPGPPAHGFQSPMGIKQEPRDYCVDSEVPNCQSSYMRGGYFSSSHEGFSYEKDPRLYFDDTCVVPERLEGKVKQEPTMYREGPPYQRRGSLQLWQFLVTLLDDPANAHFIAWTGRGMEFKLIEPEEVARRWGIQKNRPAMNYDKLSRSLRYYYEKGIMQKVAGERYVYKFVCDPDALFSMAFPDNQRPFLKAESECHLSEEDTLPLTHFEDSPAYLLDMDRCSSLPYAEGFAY
# Outline: as §1
# HSF1 = HSF1 (Homo sapiens, UniProt Q00613 1-529); details: protein: recombinant; tags: N-terminal GST; chain copies: 3; dsDNA, one strand shown
# Chain of HSF1 (Q00613 whole entry): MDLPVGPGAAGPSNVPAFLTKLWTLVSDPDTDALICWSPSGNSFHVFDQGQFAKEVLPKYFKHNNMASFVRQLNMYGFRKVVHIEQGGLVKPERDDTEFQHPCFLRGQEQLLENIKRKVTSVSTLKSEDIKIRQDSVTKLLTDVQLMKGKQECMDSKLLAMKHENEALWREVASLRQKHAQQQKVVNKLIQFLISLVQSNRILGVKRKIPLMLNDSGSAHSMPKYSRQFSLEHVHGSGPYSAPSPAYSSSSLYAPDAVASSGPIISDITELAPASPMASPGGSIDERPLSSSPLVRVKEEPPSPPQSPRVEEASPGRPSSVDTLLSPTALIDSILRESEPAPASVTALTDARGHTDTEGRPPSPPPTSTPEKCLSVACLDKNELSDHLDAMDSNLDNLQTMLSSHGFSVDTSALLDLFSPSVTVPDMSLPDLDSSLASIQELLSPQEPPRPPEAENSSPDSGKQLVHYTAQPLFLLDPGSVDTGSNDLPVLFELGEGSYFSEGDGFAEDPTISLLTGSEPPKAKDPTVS
# Outline: as §1
# SPIC = biological target: T2, SPIC (Homo sapiens, UniProt Q8N5J4 1-248); details: protein: recombinant; tags: N-terminal GST; dsDNA, one strand shown
# T2 sequence: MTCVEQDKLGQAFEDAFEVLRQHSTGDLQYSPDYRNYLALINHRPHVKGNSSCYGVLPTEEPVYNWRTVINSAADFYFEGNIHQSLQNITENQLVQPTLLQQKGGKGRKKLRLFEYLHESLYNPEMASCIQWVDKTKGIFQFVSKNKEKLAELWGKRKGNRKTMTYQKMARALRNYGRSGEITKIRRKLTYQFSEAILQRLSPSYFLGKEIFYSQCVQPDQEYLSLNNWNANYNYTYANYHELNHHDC
# Outline: as §1
# ELF4 = ELF4 (Homo sapiens, UniProt Q99607 1-663); details: protein: recombinant; tags: N-terminal GST; dsDNA, one strand shown
# Chain of ELF4 (Q99607 whole entry): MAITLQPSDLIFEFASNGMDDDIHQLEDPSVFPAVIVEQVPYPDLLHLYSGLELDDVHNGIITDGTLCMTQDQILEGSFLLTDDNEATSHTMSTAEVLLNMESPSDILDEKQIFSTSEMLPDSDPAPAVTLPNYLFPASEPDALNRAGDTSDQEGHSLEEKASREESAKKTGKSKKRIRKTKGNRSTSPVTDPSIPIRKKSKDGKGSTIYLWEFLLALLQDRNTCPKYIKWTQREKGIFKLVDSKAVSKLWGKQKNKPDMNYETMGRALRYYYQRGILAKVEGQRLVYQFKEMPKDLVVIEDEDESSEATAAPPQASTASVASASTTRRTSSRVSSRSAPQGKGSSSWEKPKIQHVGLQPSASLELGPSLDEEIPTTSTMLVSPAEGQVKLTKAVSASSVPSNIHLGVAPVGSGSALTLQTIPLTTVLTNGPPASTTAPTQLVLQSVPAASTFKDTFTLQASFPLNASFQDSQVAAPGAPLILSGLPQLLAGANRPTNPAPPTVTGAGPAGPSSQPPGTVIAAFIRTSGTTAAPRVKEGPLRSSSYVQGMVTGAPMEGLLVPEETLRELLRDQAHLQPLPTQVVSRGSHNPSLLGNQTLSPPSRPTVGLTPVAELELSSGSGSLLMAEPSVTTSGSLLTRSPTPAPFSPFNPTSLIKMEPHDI
# Outline: as §1
# ELK4 = biological target: T3, ELK4 (Homo sapiens, UniProt P28324-2 1-405); details: protein: recombinant; tags: N-terminal GST; dsDNA, one strand shown
# T3 sequence: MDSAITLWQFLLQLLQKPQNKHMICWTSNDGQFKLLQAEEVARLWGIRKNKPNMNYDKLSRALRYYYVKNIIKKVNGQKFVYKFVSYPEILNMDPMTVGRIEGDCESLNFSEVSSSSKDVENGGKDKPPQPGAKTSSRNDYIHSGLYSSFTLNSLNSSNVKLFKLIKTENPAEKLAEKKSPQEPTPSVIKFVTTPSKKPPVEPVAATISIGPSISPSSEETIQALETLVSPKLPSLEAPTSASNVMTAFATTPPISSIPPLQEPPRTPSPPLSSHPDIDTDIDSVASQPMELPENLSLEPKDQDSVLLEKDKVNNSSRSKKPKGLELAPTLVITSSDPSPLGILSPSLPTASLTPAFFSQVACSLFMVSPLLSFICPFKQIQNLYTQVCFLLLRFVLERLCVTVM
# Outline: as §1
# ETV2 = biological target: T4, ETV2 (Homo sapiens, UniProt O00321 1-342); details: protein: recombinant; tags: N-terminal GST; dsDNA, one strand shown
# T4 sequence: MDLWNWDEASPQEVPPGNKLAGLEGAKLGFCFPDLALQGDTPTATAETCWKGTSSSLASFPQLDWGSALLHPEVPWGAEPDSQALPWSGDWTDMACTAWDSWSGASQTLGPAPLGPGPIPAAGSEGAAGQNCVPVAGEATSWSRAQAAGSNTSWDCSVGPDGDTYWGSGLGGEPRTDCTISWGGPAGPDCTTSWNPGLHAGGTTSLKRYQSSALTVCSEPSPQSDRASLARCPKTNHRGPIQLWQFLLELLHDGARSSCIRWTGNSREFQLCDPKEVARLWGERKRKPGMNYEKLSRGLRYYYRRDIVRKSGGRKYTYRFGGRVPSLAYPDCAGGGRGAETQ
# Outline: as §1
# ELF3 = biological target: T5, ELF3 (Homo sapiens, UniProt P78545 1-371); details: protein: recombinant; tags: N-terminal GST; dsDNA, one strand shown
# T5 sequence: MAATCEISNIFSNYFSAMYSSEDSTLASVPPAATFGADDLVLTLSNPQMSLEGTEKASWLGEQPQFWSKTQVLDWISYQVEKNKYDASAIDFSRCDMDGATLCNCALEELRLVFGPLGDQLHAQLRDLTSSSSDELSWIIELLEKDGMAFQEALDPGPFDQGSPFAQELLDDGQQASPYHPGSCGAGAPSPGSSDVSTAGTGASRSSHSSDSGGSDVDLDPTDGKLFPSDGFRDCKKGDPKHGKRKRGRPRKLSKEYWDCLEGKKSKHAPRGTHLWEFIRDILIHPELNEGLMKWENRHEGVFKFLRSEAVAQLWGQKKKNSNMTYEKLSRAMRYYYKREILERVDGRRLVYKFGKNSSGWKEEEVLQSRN
# Outline: as §1
# CRX = CRX (Homo sapiens, UniProt O43186 1-299); details: protein: recombinant; tags: N-terminal GST; dsDNA, one strand shown
# Chain of CRX (O43186 whole entry): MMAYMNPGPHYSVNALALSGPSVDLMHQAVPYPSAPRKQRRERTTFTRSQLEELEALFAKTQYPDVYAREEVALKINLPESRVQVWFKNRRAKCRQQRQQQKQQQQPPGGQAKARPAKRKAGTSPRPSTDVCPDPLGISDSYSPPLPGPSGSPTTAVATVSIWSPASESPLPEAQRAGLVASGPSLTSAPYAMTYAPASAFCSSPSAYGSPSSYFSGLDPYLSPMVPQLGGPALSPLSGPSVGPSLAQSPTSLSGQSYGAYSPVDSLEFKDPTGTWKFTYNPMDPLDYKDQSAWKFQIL
# Outline: as §1
# ETV1 = ETV1 (Homo sapiens, UniProt P50549 1-477); details: protein: recombinant; tags: N-terminal GST; dsDNA, one strand shown
# Chain of ETV1 (P50549 whole entry): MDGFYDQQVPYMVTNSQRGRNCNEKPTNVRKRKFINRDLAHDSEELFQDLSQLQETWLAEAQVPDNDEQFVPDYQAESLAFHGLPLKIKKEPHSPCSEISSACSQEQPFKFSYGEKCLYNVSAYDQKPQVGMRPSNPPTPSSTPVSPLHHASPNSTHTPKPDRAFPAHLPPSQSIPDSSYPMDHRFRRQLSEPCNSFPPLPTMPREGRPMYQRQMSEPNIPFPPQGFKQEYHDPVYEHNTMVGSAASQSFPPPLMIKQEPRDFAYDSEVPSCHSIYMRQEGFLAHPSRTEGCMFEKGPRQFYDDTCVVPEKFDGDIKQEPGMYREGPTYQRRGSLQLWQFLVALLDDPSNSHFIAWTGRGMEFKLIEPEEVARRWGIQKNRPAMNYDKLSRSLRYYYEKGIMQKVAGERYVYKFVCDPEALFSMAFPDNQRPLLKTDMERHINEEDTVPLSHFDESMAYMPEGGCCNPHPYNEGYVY
# Outline: as §1
# ERF = biological target: T6, ERF (Homo sapiens, UniProt P50548 1-548); details: protein: recombinant; tags: N-terminal GST; dsDNA, one strand shown
# T6 sequence: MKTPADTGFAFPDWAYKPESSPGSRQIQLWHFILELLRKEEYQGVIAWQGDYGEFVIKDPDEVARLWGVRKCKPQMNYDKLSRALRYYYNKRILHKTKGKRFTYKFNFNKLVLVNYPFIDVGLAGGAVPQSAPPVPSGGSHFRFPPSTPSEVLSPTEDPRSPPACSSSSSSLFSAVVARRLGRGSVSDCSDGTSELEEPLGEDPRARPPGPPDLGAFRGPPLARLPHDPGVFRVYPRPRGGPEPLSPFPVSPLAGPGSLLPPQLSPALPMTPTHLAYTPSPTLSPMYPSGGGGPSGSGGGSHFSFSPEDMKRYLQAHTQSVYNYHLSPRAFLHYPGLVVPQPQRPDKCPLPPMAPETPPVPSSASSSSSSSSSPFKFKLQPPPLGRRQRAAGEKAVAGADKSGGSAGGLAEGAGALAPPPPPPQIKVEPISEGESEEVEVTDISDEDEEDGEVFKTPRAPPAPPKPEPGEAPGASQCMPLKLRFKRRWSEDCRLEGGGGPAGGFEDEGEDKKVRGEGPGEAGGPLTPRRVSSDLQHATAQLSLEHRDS
# Outline: as §1
# ETV3L = biological target: T7, ETV3L (Homo sapiens, UniProt Q6ZN32 1-361); details: protein: recombinant; tags: N-terminal GST; dsDNA, one strand shown
# T7 sequence: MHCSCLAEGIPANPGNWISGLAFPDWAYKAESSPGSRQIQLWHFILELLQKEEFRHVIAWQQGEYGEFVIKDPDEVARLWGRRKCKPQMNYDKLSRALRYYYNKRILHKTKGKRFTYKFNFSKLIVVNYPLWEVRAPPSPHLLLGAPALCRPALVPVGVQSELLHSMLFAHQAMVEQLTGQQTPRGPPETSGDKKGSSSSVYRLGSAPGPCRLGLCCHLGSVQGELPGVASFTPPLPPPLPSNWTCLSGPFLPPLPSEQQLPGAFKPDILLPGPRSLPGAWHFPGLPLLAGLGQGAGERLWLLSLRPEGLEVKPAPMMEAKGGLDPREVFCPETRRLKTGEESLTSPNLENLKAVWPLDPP
# Outline: as §1
# ETS2 = biological target: T8, ETS2 (Homo sapiens, UniProt P15036 1-469); details: protein: recombinant; tags: N-terminal GST; dsDNA, one strand shown
# T8 sequence: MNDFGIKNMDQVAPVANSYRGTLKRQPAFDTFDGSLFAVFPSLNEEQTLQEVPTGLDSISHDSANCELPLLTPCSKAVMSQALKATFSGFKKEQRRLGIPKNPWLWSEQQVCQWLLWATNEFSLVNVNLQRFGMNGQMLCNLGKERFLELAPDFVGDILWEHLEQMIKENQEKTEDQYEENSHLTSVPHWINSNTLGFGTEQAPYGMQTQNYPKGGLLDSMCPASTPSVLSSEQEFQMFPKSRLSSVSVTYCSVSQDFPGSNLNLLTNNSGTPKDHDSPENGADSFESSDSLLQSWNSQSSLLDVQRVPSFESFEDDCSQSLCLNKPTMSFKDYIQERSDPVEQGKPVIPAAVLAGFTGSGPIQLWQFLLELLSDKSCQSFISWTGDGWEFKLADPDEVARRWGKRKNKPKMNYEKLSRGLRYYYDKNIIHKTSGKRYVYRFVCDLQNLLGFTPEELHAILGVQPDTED
# Outline: as §1
# SPDEF = biological target: T9, SPDEF (Homo sapiens, UniProt O95238 1-335); details: protein: recombinant; tags: N-terminal GST; dsDNA, one strand shown
# T9 sequence: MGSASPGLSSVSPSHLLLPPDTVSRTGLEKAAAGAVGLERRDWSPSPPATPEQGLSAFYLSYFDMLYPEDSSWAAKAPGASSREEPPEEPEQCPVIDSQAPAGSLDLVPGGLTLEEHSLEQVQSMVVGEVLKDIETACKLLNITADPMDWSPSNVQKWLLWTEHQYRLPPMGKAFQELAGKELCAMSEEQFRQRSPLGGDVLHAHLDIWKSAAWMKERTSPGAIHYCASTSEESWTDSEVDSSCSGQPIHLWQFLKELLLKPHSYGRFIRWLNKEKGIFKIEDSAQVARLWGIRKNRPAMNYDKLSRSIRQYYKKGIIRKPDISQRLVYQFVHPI
# Outline: as §1
# ETV7 = biological target: T10, ETV7 (Homo sapiens, UniProt Q9Y603 1-341); details: protein: recombinant; tags: N-terminal GST; dsDNA, one strand shown
# T10 sequence: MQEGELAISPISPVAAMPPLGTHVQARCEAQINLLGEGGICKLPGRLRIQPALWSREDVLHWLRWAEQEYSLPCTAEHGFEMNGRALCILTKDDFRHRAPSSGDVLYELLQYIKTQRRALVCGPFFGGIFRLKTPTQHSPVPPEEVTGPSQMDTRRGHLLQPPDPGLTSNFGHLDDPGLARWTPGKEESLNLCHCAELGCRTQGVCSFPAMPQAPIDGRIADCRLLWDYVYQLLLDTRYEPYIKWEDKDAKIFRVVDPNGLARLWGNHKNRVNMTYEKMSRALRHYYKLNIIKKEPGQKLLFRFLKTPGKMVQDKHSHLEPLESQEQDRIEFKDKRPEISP
# Outline: as §1
# ELF5 = biological target: T11, ELF5 (Homo sapiens, UniProt Q9UKW6-2 1-255); details: protein: recombinant; tags: N-terminal GST; dsDNA, one strand shown
# T11 sequence: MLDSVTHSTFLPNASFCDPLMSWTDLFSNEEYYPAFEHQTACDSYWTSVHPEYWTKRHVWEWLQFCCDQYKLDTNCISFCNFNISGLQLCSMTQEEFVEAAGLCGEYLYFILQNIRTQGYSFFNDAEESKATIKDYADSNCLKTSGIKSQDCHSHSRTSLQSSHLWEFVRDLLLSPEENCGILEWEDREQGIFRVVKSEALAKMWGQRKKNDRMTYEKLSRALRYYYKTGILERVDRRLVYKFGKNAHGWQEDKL
# Outline: as §1
# ETV3 = biological target: T12, ETV3 (Homo sapiens, UniProt P41162-2 1-143); details: protein: recombinant; tags: N-terminal GST; dsDNA, one strand shown
# T12 sequence: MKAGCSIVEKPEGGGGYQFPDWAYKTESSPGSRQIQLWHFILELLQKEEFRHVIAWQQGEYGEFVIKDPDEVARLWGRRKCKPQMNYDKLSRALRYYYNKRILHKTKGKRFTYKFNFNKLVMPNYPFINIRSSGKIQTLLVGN
# Outline: as §1
# ETV6 = ETV6 (Homo sapiens, UniProt P41212 1-452); details: protein: recombinant; tags: N-terminal GST; dsDNA, one strand shown
# Chain of ETV6 (P41212 whole entry): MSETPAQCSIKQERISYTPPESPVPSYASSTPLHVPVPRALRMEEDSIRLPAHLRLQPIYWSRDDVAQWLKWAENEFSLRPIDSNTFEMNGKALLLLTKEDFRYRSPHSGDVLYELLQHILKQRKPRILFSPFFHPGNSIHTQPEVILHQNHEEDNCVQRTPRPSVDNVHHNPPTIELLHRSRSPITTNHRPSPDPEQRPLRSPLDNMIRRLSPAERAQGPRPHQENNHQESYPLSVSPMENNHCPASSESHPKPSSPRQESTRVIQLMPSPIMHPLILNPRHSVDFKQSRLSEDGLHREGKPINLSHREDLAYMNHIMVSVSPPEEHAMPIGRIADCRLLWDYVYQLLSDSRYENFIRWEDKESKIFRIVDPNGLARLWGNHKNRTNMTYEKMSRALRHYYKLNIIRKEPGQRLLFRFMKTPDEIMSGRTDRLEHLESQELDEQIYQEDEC
# Outline: as §1
sequence,measurement,setting,value
ATCCTG,binding signal,FEV,"1.46 fold enrichment (6-mer frequency, TF over GST control)"
same,binding signal,ETV5,"1.71 fold enrichment (6-mer frequency, TF over GST control)"
same,binding signal,HSF1,"1.33 fold enrichment (6-mer frequency, TF over GST control)"
same,binding signal,SPIC,"1.19 fold enrichment (6-mer frequency, TF over GST control)"
same,binding signal,ELF4,"1.35 fold enrichment (6-mer frequency, TF over GST control)"
same,binding signal,ELK4,"1.33 fold enrichment (6-mer frequency, TF over GST control)"
same,binding signal,ETV2,"1.42 fold enrichment (6-mer frequency, TF over GST control)"
same,binding signal,ELF3,"1.35 fold enrichment (6-mer frequency, TF over GST control)"
same,binding signal,CRX,"1.55 fold enrichment (6-mer frequency, TF over GST control)"
same,binding signal,ETV1,"1.43 fold enrichment (6-mer frequency, TF over GST control)"
same,binding signal,ERF,"1.28 fold enrichment (6-mer frequency, TF over GST control)"
same,binding signal,ETV3L,"1.49 fold enrichment (6-mer frequency, TF over GST control)"
same,binding signal,ETS2,"1.56 fold enrichment (6-mer frequency, TF over GST control)"
same,binding signal,SPDEF,"2.47 fold enrichment (6-mer frequency, TF over GST control)"
same,binding signal,ETV7,"1.51 fold enrichment (6-mer frequency, TF over GST control)"
same,binding signal,ELF5,"1.84 fold enrichment (6-mer frequency, TF over GST control)"
same,binding signal,ETV3,"1.61 fold enrichment (6-mer frequency, TF over GST control)"
same,binding signal,ETV6,"1.48 fold enrichment (6-mer frequency, TF over GST control)"
